# Laboratory results published in PubChem BioAssay (EPA / NIEHS).
# Active and inactive are the calls of the source. The calls were made as follows: active = hit-call score of the fitted dose curve at least 0.9, where 1 is the maximum; inactive = score below 0.9.
# Read-out: TIMP1, TIMP1 (gene 7076)
# Test: LTEA_HepaRG_TIMP1: Life Technologies and Expression Analysis (LTEA) Assay for TIMP1 using HepaRG (AID 2283534);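 as to outcome: TaqMan qRT-PCR signal normalized to ACTB GAPDH and POLR2A housekeeping genes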
# Conditions: mRNA level, 48 h; actives raise or lower the signal
# In short: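 Readout is TIMP1 mRNA level measured by qRT-PCR and normalized to three housekeeping genes. Human HepaRG cells were treated for 48 h in duplicate at eight concentrations up to 100 uM (0.5% DMSO); gain or loss fitted against DMSO.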
SMILES,outcome,AC50
Cc1cc(CCN2CCN(c3nsc4ccccc34)CC2)cc2c1NC(=O)CC2(C)C,inactive,
c1ccc2c(c1)Cc1ccccc1-2,inactive,
COC(=O)CCCCC(=O)OC,inactive,
C#C[C@]1(O)CC[C@H]2[C@@H]3CCC4=CC(=O)CC[C@@H]4[C@H]3CC[C@@]21C,inactive,
CC(=O)NC1(c2cccc(F)c2)CCN(CC[C@@]2(c3ccc(Cl)c(Cl)c3)CN(c3ccccc3)C(=O)CO2)CC1,inactive,
CC(O)CO (stereo not drawn),inactive,
COCC(C)OCC(C)O (stereo not drawn),inactive,
CC(=O)CC(C)(C)O,inactive,
CC(C)(C)c1cc(C(C)(C)C)c(O)c(C(C)(C)C)c1,inactive,
CN1CCC[C@H]1c1cccnc1,inactive,
CC(C)(C)CC(C)(C)c1ccc(O)c(-n2nc3ccccc3n2)c1,inactive,
Nc1cccc2c(N)cccc12,inactive,
CCC(=C(c1ccc(O)cc1)c1ccc(OCCN(C)C)cc1)c1ccccc1,inactive,
CC[C@H](C)[C@@H](C(=O)O)n1sc2ccccc2c1=O,inactive,
OC1CCC(C2CCCCC2)CC1 (stereo not drawn),inactive,
O=[N+]([O-])c1ccc(O)cc1,inactive,
CCN(CC)CCNc1ccc(CNC=O)c2sc3ccc(OC)cc3c(=O)c12,inactive,
O=C(OCCOCCOC(=O)c1ccccc1)c1ccccc1,inactive,
CCC(C)(C)C1CCC(O)CC1 (stereo not drawn),inactive,
CCCCCCCCOC(=O)CCCCCCCCC(=O)OCCCCCCCC,inactive,
CC[C@H](c1ccc(O)cc1)[C@@H](CC)c1ccc(O)cc1,inactive,
CCCCCCCCC(=O)O,inactive,
CCCCOCCO,inactive,
Cc1cc(C)c(O)c(C)c1,inactive,
CCCOC(=O)c1ccc(O)cc1,inactive,
c1ccc2c(c1)ccc1ccccc12,inactive,
CC(C)(C)c1ccc(O)c(C(C)(C)C)c1,inactive,
NC(=O)N1C(=O)C(C(=O)c2cc(Cl)cs2)c2cc(F)c(Cl)cc21 (stereo not drawn),,85.2 µM (active)
CCOC(=O)CC(O)(CC(=O)OCC)C(=O)OCC,inactive,

# Read-out: Tumor necrosis factor receptor 1 (TNFRSF1A), TNFRSF1A (gene 7132)
# Test: LTEA_HepaRG_TNFRSF1A: Life Technologies and Expression Analysis (LTEA) Assay for Tumor necrosis factor receptor 1 (TNFRSF1A) using HepaRG (AID 2283535)
# Conditions: mRNA level, 48 h; actives raise or lower the signal
# In short: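 Read-out is TNFRSF1A transcript level by TaqMan qRT-PCR, normalized to three housekeeping genes, scored as gain or loss of signal versus 0.5% DMSO. Human HepaRG cells received test chemicals for 48 h at up to 100 uM (half-log series).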
SMILES,outcome,AC50
Cc1cc(CCN2CCN(c3nsc4ccccc34)CC2)cc2c1NC(=O)CC2(C)C,inactive,
c1ccc2c(c1)Cc1ccccc1-2,inactive,
COC(=O)CCCCC(=O)OC,inactive,
C#C[C@]1(O)CC[C@H]2[C@@H]3CCC4=CC(=O)CC[C@@H]4[C@H]3CC[C@@]21C,inactive,
CC(=O)NC1(c2cccc(F)c2)CCN(CC[C@@]2(c3ccc(Cl)c(Cl)c3)CN(c3ccccc3)C(=O)CO2)CC1,inactive,
CC(O)CO (stereo not drawn),inactive,
COCC(C)OCC(C)O (stereo not drawn),inactive,
CC(=O)CC(C)(C)O,inactive,
CC(C)(C)c1cc(C(C)(C)C)c(O)c(C(C)(C)C)c1,inactive,
CN1CCC[C@H]1c1cccnc1,inactive,
CC(C)(C)CC(C)(C)c1ccc(O)c(-n2nc3ccccc3n2)c1,inactive,
Nc1cccc2c(N)cccc12,inactive,
CCC(=C(c1ccc(O)cc1)c1ccc(OCCN(C)C)cc1)c1ccccc1,inactive,
CC[C@H](C)[C@@H](C(=O)O)n1sc2ccccc2c1=O,inactive,
OC1CCC(C2CCCCC2)CC1 (stereo not drawn),inactive,
O=[N+]([O-])c1ccc(O)cc1,inactive,
CCN(CC)CCNc1ccc(CNC=O)c2sc3ccc(OC)cc3c(=O)c12,,43.5 µM (active)
O=C(OCCOCCOC(=O)c1ccccc1)c1ccccc1,inactive,
CCC(C)(C)C1CCC(O)CC1 (stereo not drawn),inactive,
CCCCCCCCOC(=O)CCCCCCCCC(=O)OCCCCCCCC,inactive,
CC[C@H](c1ccc(O)cc1)[C@@H](CC)c1ccc(O)cc1,,93.4 µM (active)
CCCCCCCCC(=O)O,inactive,
CCCCOCCO,inactive,
Cc1cc(C)c(O)c(C)c1,inactive,
CCCOC(=O)c1ccc(O)cc1,,0.779 µM (active)
c1ccc2c(c1)ccc1ccccc12,inactive,
CC(C)(C)c1ccc(O)c(C(C)(C)C)c1,,50 µM (active)
NC(=O)N1C(=O)C(C(=O)c2cc(Cl)cs2)c2cc(F)c(Cl)cc21 (stereo not drawn),,40.2 µM (active)
CCOC(=O)CC(O)(CC(=O)OCC)C(=O)OCC,inactive,
